Screening results from PubChem.
HCV inhibitor – blocks hepatitis C virus. Huh7.5.1 HCVcc-Cre infection, luciferase reporter, 44 h. Potency, µM (series often up to 41.8 µM), without a hit: at the top dose activity change, negative = inhibition, most hits filed as inhibitors. actives 3.4% (n = 340,000). AID 651820; active = well fitted inhibition curve with a large enough effect; inconclusive = small, poorly fitted or top-dose-only effect, or another doubt; inactive = no such curve, though single readings can be large or run the other way; note: potency is the fitted concentration of half-maximal effect
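1,000 cells/well; 4 h culture; + compound; + HCVcc-Cre (~0.5 moi); 44 h; luciferase substrate, RT 15 min; read 15 sec.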
FMDV inh – antivirals against foot and mouth disease virus. FMDV antiviral cell-based qHTS. Potency, µM (doses to about 57.9 µM), without a hit: top-dose activity change, negative = inhibition, usual class: inhibitors. actives 1.2% (n = 410,000); calls by dose curve; tested in HEK293T cells; note: read-out not given here; potency is the fitted concentration of half-maximal effect; nearly all actives have a fitted effect of over 45% in size
LASV entry inh – inhibitors of Lassa virus binding or cell entry; Lassa virus pseudotype entry inhibition, cell reporter; Potency, µM (highest dose often 37.9 µM), without a hit: at the highest dose activity change, negative = inhibition, hits mostly inhibitors; actives 1.2% (n = 300,000); AID 540256; calls by dose curve; tested in HEK293 cells; note: potency is the fitted concentration of half-maximal effect; nearly all actives have a fitted effect of over 50% in size
Marburg entry inh – inhibitors of Marburg virus binding or cell entry | Potency, µM (doses to about 37.8 µM), for the others: at the top dose activity change, negative = inhibition, hits mostly inhibitors | actives 1.8% (n = 300,000) | AID 540276 | Marburg virus pseudotyped entry inhibition, cell reporter; calls by dose curve; tested in HEK293 cells; note: potency is the fitted concentration of half-maximal effect
HCMV antiviral – inhibitors of human cytomegalovirus; activity change, negative = inhibition, % at 57.5 µM; HFF cells, HCMV-luciferase reporter, 72 h; stronger effect = lower value; actives 4.5% (n = 410,000); in the data active = activity change below about -60%; inconclusive = no clear call, values can overlap the other calls; inactive = above about -39%
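HFF cells seeded 16 h at 37C, treated with compounds, infected with luciferase-reporter HCMV at MOI 1 PFU/cell; luciferase read at 72 h post infection, normalized to buffer-only and Salinomycin controls.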
* marks the source's active call; other numbers are inactive results; [ ] = dose if it differs, or a comment. Hits are enriched below; roughly 7.9% of the tested compounds scored in any of these assays. % is set by controls: 0 for no effect and ±100 for the full control effect.

Results for COc1ccc(C(=O)Nc2cccc(/C(C)=N/NC(=O)c3ccc([N+](=O)[O-])c(C)c3)c2)cc1OC ?
HCV inhibitor: 2.8µM*; FMDV inh: inconclusive; LASV entry inh: inconclusive; Marburg entry inh: inconclusive; HCMV antiviral: 40

What do the screens show for `COC(=O)NC(c1ccccc1)C1(C(=O)OC)C(=O)Cc2ccccc21` (stereo not given)?
Marburg entry inh: 11%[14.2 µM]

Results for COc1cc(/C=N/N=C2/NC(=O)C(c3ccccc3)S2)ccc1O (stereo not given) ?
HCV inhibitor: 8%; FMDV inh: 29%; LASV entry inh: 4.5µM*; Marburg entry inh: 15%; HCMV antiviral: -65*

Results for CCNC(=O)c1cc(NC(=O)COC)cc2nc(-c3ccncc3)n(C)c12 ?
FMDV inh: -14%

Results for Cc1cc(C)c2nc(NCc3ccccc3O)sc2c1 ?
HCV inhibitor: inconclusive; FMDV inh: 41%; HCMV antiviral: -65*

What do the screens show for `Cc1cc2oc(C(=O)Nc3ccc(S(=O)(=O)N(C)c4ccccc4)cc3)cc(=O)c2cc1C`?
FMDV inh: -16%; LASV entry inh: inconclusive; Marburg entry inh: inconclusive; HCMV antiviral: 2

What do the screens show for `CCC(=O)NC(c1cc(Cl)c2cccnc2c1O)C(C)C` (stereo not given)?
FMDV inh: -25%; HCMV antiviral: -96*

What do the screens show for `COc1ccc(CNC(=O)C(=O)NCC(c2ccco2)S(=O)(=O)c2cccs2)cc1` (stereo not given)?
FMDV inh: -25%; LASV entry inh: 1%[46.1 µM]; HCMV antiviral: 5

What do the screens show for `COc1ccccc1NC(=O)c1c(Nc2ccccc2C)sc(C(=O)Nc2cccc(Cl)c2)c1N`?
HCV inhibitor: 13µM*; FMDV inh: 7.9µM*; LASV entry inh: inconclusive; Marburg entry inh: inconclusive; HCMV antiviral: -97*

How did CCOc1ccccc1-c1nc(CN2CCCN(C(=O)c3ccco3)CC2)c(C)o1 do in these assays?
FMDV inh: 3%; LASV entry inh: -11%; Marburg entry inh: -3%; HCMV antiviral: -101*

Results for CSCC(C)N1CCC(n2nccc2NC(=O)CCc2ccccc2)CC1 (stereo not given) ?
HCV inhibitor: 9%; FMDV inh: 13%; HCMV antiviral: 16

What do the screens show for `O=[N+]([O-])c1cccc(C2NCC(c3ccccc3Cl)c3c2[nH]c2ccccc32)c1` (stereo not given)?
HCV inhibitor: -6%; FMDV inh: 0%; LASV entry inh: 14µM*; Marburg entry inh: inconclusive; HCMV antiviral: 20

Results for COc1ccc2c(c1)-c1nc(-n3ncc(C(=O)NCc4cccc(C)n4)c3C3CC3)ncc1CC2 ?
FMDV inh: -17%

What do the screens show for `COc1ccc(CNC(=O)O[C@]23C[C@H]4C(=O)N(c5ccccc5)C(=O)[C@H]4C[C@@]2(O)CN(S(=O)(=O)c2ccc(C)cc2)C3)cc1OC`?
FMDV inh: -17%; HCMV antiviral: -8

What do the screens show for `COc1ccc2oc(C(=O)NC3(C)CCS(=O)(=O)C3)c(C)c2c1` (stereo not given)?
HCV inhibitor: inconclusive; FMDV inh: 33%; LASV entry inh: 28%; Marburg entry inh: inconclusive; HCMV antiviral: -101*

Results for CCc1cnc2c(c1SC(C(C)=O)C(=O)N(C)C)c(=O)n(C)c(=O)n2C (stereo not given) ?
FMDV inh: -17%; LASV entry inh: 0%[46.1 µM]; HCMV antiviral: -24

What do the screens show for `O=C(/C=C/c1ccccc1)NC(=S)NNC(=O)c1cnccn1`?
HCV inhibitor: inconclusive; FMDV inh: 3%; LASV entry inh: 7.9µM*; Marburg entry inh: inconclusive; HCMV antiviral: -98*

How did CCn1c(SCC(=O)N/N=C/C=C\c2ccccc2[N+](=O)[O-])nnc1-c1ccccc1 do in these assays?
HCV inhibitor: inconclusive; FMDV inh: -20%; LASV entry inh: 0%; Marburg entry inh: -6%; HCMV antiviral: 63

Results for O=C(Nc1ccc(C(F)(F)F)cc1)c1cc(S(=O)(=O)NC2CCCCCC2)ccc1F ?
FMDV inh: -2%; LASV entry inh: -4%[46.1 µM]; HCMV antiviral: -78*

How did Cc1cccc(NC(=O)CSc2nc3ccccc3nc2N2CC(C)OC(C)C2)c1 (stereo not given) do in these assays?
HCV inhibitor: 11µM*; FMDV inh: 0%; HCMV antiviral: -11

Results for CN(C)c1ccc(C(=O)c2ccc(N(C)C)c3ccccc23)cc1 ?
HCV inhibitor: 11µM*; FMDV inh: 42%; LASV entry inh: 0.25µM*; Marburg entry inh: inconclusive; HCMV antiviral: -80*
